According to PubChem BioAssay AID1159580 (chemical genetic matrix, 2015):
Where “and” joins values, the source holds several entries; their conditions need not be identical. Equal values may be shown once. Hit rate of the full screen: of about 5,500 compounds, about 2,000 (36%) were called active. Not shown: some 18% with an inconclusive outcome. Cut-off read from the data, not from the text of the source: active = normalized growth mostly below about 0.91 (no sharp cut-off); inconclusive = no clear call, values can overlap the other calls; inactive = mostly above about 0.92. This is one part of the list.

Experiment: chemical genetic growth profiling, strain panel (AID 1159580);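 note: tested at 20 µM; growth read once vehicle control cultures reached saturation at 30 °C; 1 = growth at the plate median or of vehicle wells; lower values mean less growth of the strain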
Settings: S. cerevisiae deletion strains, growth OD
[1] = locus YAR019C, strain CDC15, stronger effect = lower value
[2] = locus YBL105C, strain PKC1, stronger effect = lower value
[3] = locus YBR135W, strain CKS1, stronger effect = lower value
[4] = locus YBR136W, strain MEC1, stronger effect = lower value
[5] = locus YBR160W, strain CDC28, stronger effect = lower value
[6] = locus YDL017W, strain CDC7, stronger effect = lower value
[7] = locus YDL028C, strain MPS1, stronger effect = lower value
[8] = locus YDL101C, strain DUN1, stronger effect = lower value
[9] = locus YDL108W, strain KIN28, stronger effect = lower value
[10] = locus YDL132W, strain cdc53, stronger effect = lower value
[11] = locus YDL214C, strain PRR2, stronger effect = lower value
[12] = locus YDR052C, strain DBF4, stronger effect = lower value
[13] = locus YDR054C, strain cdc34, stronger effect = lower value
[14] = locus YDR226W, strain ADK1, stronger effect = lower value
[15] = locus YDR477W, strain SNF1, stronger effect = lower value
[16] = locus YER123W, strain YCK3, stronger effect = lower value
[17] = locus YER133W, strain GLC7, stronger effect = lower value
[18] = locus YFL009W, strain cdc4, stronger effect = lower value
[19] = locus YFL029C, strain CAK1, stronger effect = lower value
[20] = locus YFR003C, strain YPI1, stronger effect = lower value
[21] = locus YFR019W, strain FAB1, stronger effect = lower value
[22] = locus YFR028C, strain CDC14, stronger effect = lower value
[23] = locus YGR040W, strain KSS1, stronger effect = lower value
[24] = locus YGR052W, strain FMP48, stronger effect = lower value
[25] = locus YGR092W, strain DBF2, stronger effect = lower value
[26] = locus YHR030C, strain SLT2, stronger effect = lower value
[27] = locus YHR079C, strain IRE1, stronger effect = lower value
[28] = locus YHR082C, strain KSP1, stronger effect = lower value
[29] = locus YHR205W, strain SCH9, stronger effect = lower value
[30] = locus YIL147C, strain SLN1, stronger effect = lower value
[31] = locus YJL095W, strain BCK1, stronger effect = lower value
[32] = locus YJL128C, strain PBS2, stronger effect = lower value
[33] = locus YJL157C, strain FAR1, stronger effect = lower value
[34] = locus YJR016C, strain ILV3, stronger effect = lower value
[35] = locus YJR066W, strain TOR1 (second series), stronger effect = lower value
[36] = locus YJR066W, strain TOR1, stronger effect = lower value
[37] = locus YKL048C, strain ELM1, stronger effect = lower value
[38] = locus YKL067W, strain YNK1, stronger effect = lower value
[39] = locus YKL101W, strain HSL1, stronger effect = lower value
[40] = locus YKL193C, strain SDS22, stronger effect = lower value
[41] = locus YKL203C, strain TOR2, stronger effect = lower value
[42] = locus YLR113W, strain HOG1, stronger effect = lower value
[43] = locus YLR133W, strain CKI1, stronger effect = lower value
[44] = locus YLR403W, strain SFP1, stronger effect = lower value
[45] = locus YML070W, strain DAK1, stronger effect = lower value
[46] = locus YMR001C, strain CDC5, stronger effect = lower value
[47] = locus YMR205C, strain PFK2 (second series), stronger effect = lower value
[48] = locus YMR277W, strain FCP1, stronger effect = lower value
[49] = locus YNL006W, strain LST8, stronger effect = lower value
[50] = locus YNL020C, strain ARK1, stronger effect = lower value
[51] = locus YNL161W, strain CBK1, stronger effect = lower value
[52] = locus YNL183C, strain NPR1, stronger effect = lower value
[53] = locus YNL207W, strain RIO2, stronger effect = lower value
[54] = locus YNL222W, strain SSU72, stronger effect = lower value
[55] = locus YNL307C, strain MCK1 (second series), stronger effect = lower value
[56] = locus YOL078W, strain AVO1, stronger effect = lower value
[57] = locus YOL136C, strain PFK27, stronger effect = lower value
[58] = locus YOR061W, strain CKA2, stronger effect = lower value
[59] = locus YOR119C, strain RIO1, stronger effect = lower value
[60] = locus YOR231W, strain MKK1, stronger effect = lower value
[61] = locus YOR329C, strain SCD5, stronger effect = lower value
[62] = locus YPL031C, strain PHO85, stronger effect = lower value
[63] = locus YPL153C, strain RAD53, stronger effect = lower value
[64] = locus YPL204W, strain HRR25, stronger effect = lower value
[65] = locus YPL209C, strain IPL1, stronger effect = lower value
[66] = locus YPL256C, strain CLN2, stronger effect = lower value
[67] = locus YPR025C, strain CCL1, stronger effect = lower value
[68] = locus YPR106W, strain ISR1, stronger effect = lower value
[69] = locus YPR111W, strain DBF20, stronger effect = lower value
[70] = strain NNK1, stronger effect = lower value
[71] = strain TSCII, stronger effect = lower value
[72] = locus YAL013W, strain DEP1, stronger effect = lower value
[73] = locus YDR150W, strain NUM1, stronger effect = lower value
[74] = locus YGR229C, strain SMI1, stronger effect = lower value
[75] = locus YJR075W, strain HOC1, stronger effect = lower value
[76] = locus YNL153C, strain GIM3, stronger effect = lower value
[77] = locus YNL322C, strain KRE1, stronger effect = lower value
[78] = locus YPL241C, strain CIN2, stronger effect = lower value

Measured: normalized growth

O=[N+]([O-])c1ccc(NCc2ccc(Cl)c(Cl)c2)nc1
inactive: [1] 0.931 | [2] 0.936 | [3] 0.936 | [4] 0.944 | [5] 0.941 | [6] 0.946 | [7] 0.946 | [8] 0.925 | [9] 0.942 | [10] 0.919 | [11] 0.857 | [12] 0.953 | [13] 0.918 | [14] 0.937 | [15] 0.882 | [16] 0.862 | [17] 0.842 | [18] 0.923 | [19] 0.931 | [20] 0.944 | [21] 0.907 | [22] 0.917 | [23] 0.884 | [24] 0.861 | [25] 0.852 | [27] 0.78 | [28] 0.906 | [29] 0.81 | [30] 0.94 | [31] 0.774 | [32] 0.839 | [33] 0.883 | [34] 0.939 | [35] 0.892 | [36] 0.898 | [37] 0.913 | [38] 0.891 | [39] 0.875 | [40] 0.935 | [41] 0.948 | [43] 0.911 | [44] 0.865 | [45] 0.854 | [46] 0.938 | [47] 0.875 | [48] 0.932 | [49] 0.916 | [50] 0.893 | [51] 0.93 | [52] 0.934 | [53] 0.937 | [54] 0.927 | [55] 0.91 | [56] 0.926 | [57] 0.864 | [58] 0.884 | [59] 0.949 | [60] 0.87 | [61] 0.933 | [62] 0.88 | [63] 0.895 | [64] 0.869 | [65] 0.943 | [67] 0.93 | [68] 0.918 | [69] 0.909 | [70] 0.891 | [71] 0.93
active: [26] 0.733 | [42] 0.657 | [66] 0.763

Nc1nc(SCc2ccc([N+](=O)[O-])cc2)c2ncn([C@@H]3O[C@H](CO)[C@H](O)C3O)c2n1 (stereo not given in full)
inactive: [72] 1.01 | locus YAL040C, strain CLN3, stronger effect = lower value 1.02 | locus YCL061C, strain MRC1 (second series), stronger effect = lower value 1 | [73] 0.994 | locus YER002W, strain NOP16, stronger effect = lower value 1 | [74] 1.04 | [75] 0.995 | [76] 0.989 | locus YNL175C, strain NOP13, stronger effect = lower value 0.996 | locus YNL197C, strain WHI3, stronger effect = lower value 1 | locus YNL224C, strain SQS1, stronger effect = lower value 1 | [77] 1.02 | locus YOR083W, strain WHI5 (second series), stronger effect = lower value 0.998 | [78] 1

COC(=O)c1cc([N+](=O)[O-])ccc1S(=O)(=O)Cc1ccc(Cl)cc1
inactive: [1] 0.971 | [2] 0.983 | [3] 0.991 | [4] 0.967 | [5] 0.998 | [6] 0.985 | [7] 0.98 | [8] 0.987 | [9] 0.988 | [10] 0.991 | [11] 0.952 | [12] 0.996 | [13] 0.983 | [14] 0.985 | [15] 0.948 | [16] 0.955 | [17] 0.956 | [18] 0.99 | [19] 0.974 | [20] 0.992 | [21] 0.974 | [22] 0.981 | [23] 0.941 | [24] 1.04 | [25] 0.946 | [26] 0.937 | [27] 0.97 | [28] 0.995 | [29] 0.98 | [30] 0.981 | [31] 0.966 | [32] 0.967 | [33] 0.964 | [34] 0.993 | [35] 0.88 | [36] 0.965 | [37] 0.976 | [38] 0.956 | [39] 0.949 | [40] 0.984 | [41] 1 | [42] 0.957 | [43] 0.951 | [44] 0.957 | [45] 0.958 | [46] 0.984 | [47] 0.957 | [48] 0.992 | [49] 0.996 | [50] 0.96 | [51] 0.988 | [52] 0.97 | [53] 0.98 | [54] 0.988 | [55] 0.976 | [56] 0.991 | [57] 0.952 | [58] 0.948 | [59] 0.973 | [60] 0.98 | [61] 0.984 | [62] 0.955 | [63] 0.951 | [64] 0.95 | [65] 0.983 | [66] 0.945 | [67] 0.987 | [68] 0.985 | [69] 0.984 | [70] 0.982 | [71] 0.981

O=C(OCCNc1ccc([N+](=O)[O-])cn1)c1ccc([N+](=O)[O-])o1
0.885 (inactive) and 0.148 (active): [26]
active: [72] 0.848 | locus YBR229C, strain ROT2, stronger effect = lower value 0.816 | locus YCL061C, strain MRC1, stronger effect = lower value 0.86 | [10] 0.888 | [12] 0.81 | [14] 0.887 | [21] 0.583 | locus YGR078C, strain PAC10, stronger effect = lower value 0.786 | [25] 0.17 | locus YHR087W, strain rtc3, stronger effect = lower value 0.744 | locus YJL187C, strain SWE1, stronger effect = lower value 0.86 | [35] 0.391 | [75] 0.795 | [37] 0.772 | [38] 0.708 | locus YLR039C, strain RIC1, stronger effect = lower value 0.449 | locus YLR085C, strain ARP6, stronger effect = lower value 0.727 | [42] 0.444 | locus YLR262C, strain YPT6, stronger effect = lower value 0.703 | [45] 0.609 | locus YMR219W, strain ESC1, stronger effect = lower value 0.809 | locus YMR263W, strain SAP30, stronger effect = lower value 0.827 | [77] 0.913 | locus YNR030W, strain Alg12, stronger effect = lower value 0.776 | [60] 0.572 | locus YPL055C, strain LGE1, stronger effect = lower value 0.738 | [63] 0.351 | [66] 0.624
inactive: [1] 0.898 | [2] 0.927 | [3] 0.922 | [4] 0.919 | [5] 0.92 | [6] 0.932 | [7] 0.917 | [8] 0.947 and 0.908 | [9] 0.922 | locus YDL134C, strain PPH21, stronger effect = lower value 0.961 | [11] 0.742 | [13] 0.898 | [73] 0.866 | [15] 0.829 | locus YEL061C, strain CIN8, stronger effect = lower value 0.931 | [16] 0.673 | [17] 0.771 | [18] 0.903 | [19] 0.894 | [20] 0.924 | [22] 0.91 | [23] 0.735 | [24] 0.735 | [74] 0.979 | [27] 0.67 | [28] 0.914 | [29] 0.663 | [30] 0.931 | [31] 0.677 | [32] 0.895 | [33] 0.788 | [34] 0.942 | locus YJR043C, strain POL32, stronger effect = lower value 0.968 | [36] 0.78 | [39] 0.737 | [40] 0.899 | [41] 0.822 | locus YLR058C, strain SHM2 (second series), stronger effect = lower value 0.943 | [43] 0.813 | [44] 0.845 | locus YML094W, strain GIM5, stronger effect = lower value 0.896 | [46] 0.915 | [47] 0.884 | [48] 0.904 | locus YMR307W, strain GAS1, stronger effect = lower value 0.817 | [49] 0.933 | [50] 0.81 | [76] 0.957 | [51] 0.902 | [52] 0.684 | [53] 0.9 | [54] 0.915 | locus YNL298W, strain CLA4 (second series), stronger effect = lower value 0.956 | [55] 0.709 | locus YOL006C, strain TOP1, stronger effect = lower value 0.831 | [56] 0.902 | [57] 0.697 | [58] 0.735 | [59] 0.838 | [61] 0.921 | [62] 0.814 | [64] 0.749 | [65] 0.921 | [78] 0.931 | [67] 0.929 | [68] 0.945 | [69] 0.888 | locus YPR135W, strain CTF4, stronger effect = lower value 0.944 | [70] 0.913 | [71] 0.894
